# From article PMC7862700, “An all-to-all approach to the identification of sequence-specific readers for epigenetic DNA modifications on cytosine”
# Assays:
# Experiment in all cases: DAPPL (digital affinity profiling via proximity ligation, sequencing); 10 mM Tris-HCl pH 7.5, 50 mM NaCl, 1 mM DTT, 4% glycerol, room temperature, 30 min; GST-TFs on glutathione beads, 16-mer random dsDNA library, 0.1% formaldehyde crosslink after washing; high values mean tight binding
# Conditions in all cases: protein: recombinant; tags: N-terminal GST; dsDNA, one strand shown
# FLI1 = biological target: T1, FLI1 (Homo sapiens, UniProt Q01543 1-452)
# T1 sequence: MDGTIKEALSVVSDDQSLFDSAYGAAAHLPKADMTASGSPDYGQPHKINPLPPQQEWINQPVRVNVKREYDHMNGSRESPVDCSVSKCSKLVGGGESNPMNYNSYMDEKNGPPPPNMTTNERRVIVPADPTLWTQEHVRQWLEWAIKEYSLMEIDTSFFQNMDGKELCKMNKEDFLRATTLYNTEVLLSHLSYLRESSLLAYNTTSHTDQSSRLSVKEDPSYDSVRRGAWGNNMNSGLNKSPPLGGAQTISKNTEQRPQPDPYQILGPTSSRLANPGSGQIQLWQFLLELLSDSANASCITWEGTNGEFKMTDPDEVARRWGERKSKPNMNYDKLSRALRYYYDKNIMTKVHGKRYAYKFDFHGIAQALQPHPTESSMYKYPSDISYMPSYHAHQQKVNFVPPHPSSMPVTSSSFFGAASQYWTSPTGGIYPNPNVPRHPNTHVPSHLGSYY
# In short: (§1)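 The binding signal reported is, for every hexamer, its read frequency for a factor over its read frequency for the tag-only sample. Reads came from pools of yeast-expressed, GST-fused human transcription factors on glutathione beads, barcoded with DNA and mixed with that sample, which were incubated with 200 nmole of a random double-stranded 16-mer DNA library in Tris/NaCl/DTT/glycerol buffer at room temperature for 30 min. After washing, the pools were crosslinked with 0.1% formaldehyde, proximity-ligated with BsaI/T4 ligase for 1 h at 37 °C, PCR-amplified and sequenced on an Illumina NextSeq500.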
# ELK1 = biological target: T2, ELK1 (Homo sapiens, UniProt P19419 1-428)
# T2 sequence: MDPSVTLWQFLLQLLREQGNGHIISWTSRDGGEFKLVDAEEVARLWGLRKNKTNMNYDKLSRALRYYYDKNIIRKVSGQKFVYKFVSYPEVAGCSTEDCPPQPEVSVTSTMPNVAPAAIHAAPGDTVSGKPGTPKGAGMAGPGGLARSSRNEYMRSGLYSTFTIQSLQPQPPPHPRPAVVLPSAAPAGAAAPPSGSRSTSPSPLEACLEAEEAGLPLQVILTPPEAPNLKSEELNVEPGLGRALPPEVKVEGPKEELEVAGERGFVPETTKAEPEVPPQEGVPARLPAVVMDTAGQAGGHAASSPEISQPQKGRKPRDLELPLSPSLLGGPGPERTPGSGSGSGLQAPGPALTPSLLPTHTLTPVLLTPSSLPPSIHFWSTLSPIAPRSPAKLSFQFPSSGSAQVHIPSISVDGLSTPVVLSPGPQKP
# In short: as §1
# GABPA = biological target: T3, GABPA (Homo sapiens, UniProt Q06546 1-454)
# T3 sequence: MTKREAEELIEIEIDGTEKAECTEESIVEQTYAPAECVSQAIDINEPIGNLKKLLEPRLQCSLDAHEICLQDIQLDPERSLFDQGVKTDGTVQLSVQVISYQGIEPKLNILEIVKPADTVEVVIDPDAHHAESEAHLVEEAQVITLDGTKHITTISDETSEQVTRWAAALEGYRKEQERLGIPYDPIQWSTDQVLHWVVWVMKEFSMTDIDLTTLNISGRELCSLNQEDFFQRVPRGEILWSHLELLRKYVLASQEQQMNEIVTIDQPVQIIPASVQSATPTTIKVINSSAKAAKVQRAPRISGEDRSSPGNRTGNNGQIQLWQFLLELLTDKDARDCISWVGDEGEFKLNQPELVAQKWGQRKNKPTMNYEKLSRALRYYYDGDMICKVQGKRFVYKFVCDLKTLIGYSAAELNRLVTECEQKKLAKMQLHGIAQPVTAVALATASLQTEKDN
# In short: as §1
# ERG = biological target: T4, ERG (Homo sapiens, UniProt P11308 1-479)
# T4 sequence: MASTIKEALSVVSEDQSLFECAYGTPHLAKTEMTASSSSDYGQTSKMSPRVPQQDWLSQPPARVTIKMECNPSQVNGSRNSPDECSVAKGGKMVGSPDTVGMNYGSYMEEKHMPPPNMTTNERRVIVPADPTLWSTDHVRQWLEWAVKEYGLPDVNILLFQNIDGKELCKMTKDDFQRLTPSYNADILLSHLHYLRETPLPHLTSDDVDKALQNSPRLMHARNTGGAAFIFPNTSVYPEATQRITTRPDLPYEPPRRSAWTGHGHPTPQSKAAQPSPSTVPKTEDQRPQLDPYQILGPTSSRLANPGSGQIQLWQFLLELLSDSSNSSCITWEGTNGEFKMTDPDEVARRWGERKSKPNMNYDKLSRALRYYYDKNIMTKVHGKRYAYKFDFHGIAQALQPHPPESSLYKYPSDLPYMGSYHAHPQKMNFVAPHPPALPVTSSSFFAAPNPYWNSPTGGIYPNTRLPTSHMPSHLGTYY
# In short: as §1
# ELF1 = ELF1 (Homo sapiens, UniProt P32519 1-619)
# Chain of ELF1 (P32519 whole entry): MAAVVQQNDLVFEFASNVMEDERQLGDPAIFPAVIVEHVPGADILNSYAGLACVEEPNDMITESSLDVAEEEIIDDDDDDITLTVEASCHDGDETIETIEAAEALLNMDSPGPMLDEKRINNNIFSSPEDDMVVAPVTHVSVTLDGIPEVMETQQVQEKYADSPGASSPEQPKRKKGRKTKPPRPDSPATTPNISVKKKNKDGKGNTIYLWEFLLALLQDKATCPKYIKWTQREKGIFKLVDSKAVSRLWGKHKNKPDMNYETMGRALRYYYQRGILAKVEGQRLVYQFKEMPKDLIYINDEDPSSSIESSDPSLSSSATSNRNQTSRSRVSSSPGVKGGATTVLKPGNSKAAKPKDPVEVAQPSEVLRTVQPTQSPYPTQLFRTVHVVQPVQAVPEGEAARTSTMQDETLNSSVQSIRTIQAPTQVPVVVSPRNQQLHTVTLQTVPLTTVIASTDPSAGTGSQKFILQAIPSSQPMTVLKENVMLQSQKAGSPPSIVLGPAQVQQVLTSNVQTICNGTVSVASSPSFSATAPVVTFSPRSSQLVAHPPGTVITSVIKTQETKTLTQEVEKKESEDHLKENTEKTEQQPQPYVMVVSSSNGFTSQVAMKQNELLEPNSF
# In short: as §1
# EHF = biological target: T5, EHF (Homo sapiens, UniProt Q9NZC4 1-300)
# T5 sequence: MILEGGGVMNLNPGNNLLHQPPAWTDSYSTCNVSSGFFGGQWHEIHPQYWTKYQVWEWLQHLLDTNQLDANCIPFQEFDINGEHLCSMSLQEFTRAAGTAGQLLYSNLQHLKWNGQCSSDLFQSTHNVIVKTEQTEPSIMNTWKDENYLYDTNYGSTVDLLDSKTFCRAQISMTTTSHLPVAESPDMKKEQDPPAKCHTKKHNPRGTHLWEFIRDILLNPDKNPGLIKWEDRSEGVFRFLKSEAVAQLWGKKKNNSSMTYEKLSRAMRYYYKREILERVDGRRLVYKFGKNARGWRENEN
# In short: as §1
# SPI1 = SPI1 (Homo sapiens, UniProt P17947 1-270)
# In short: as §1
# SPIB = SPIB (Homo sapiens, UniProt Q01892 1-262)
# Chain of SPIB (Q01892 whole entry): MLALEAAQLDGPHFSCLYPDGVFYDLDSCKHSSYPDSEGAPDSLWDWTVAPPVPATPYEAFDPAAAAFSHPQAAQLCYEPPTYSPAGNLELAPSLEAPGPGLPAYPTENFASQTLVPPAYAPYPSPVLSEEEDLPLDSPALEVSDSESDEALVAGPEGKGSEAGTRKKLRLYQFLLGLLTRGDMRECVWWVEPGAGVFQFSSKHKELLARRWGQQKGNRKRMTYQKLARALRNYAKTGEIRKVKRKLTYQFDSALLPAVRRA
# In short: as §1
# ELK3 = biological target: T6, ELK3 (Homo sapiens, UniProt P41970 1-407)
# T6 sequence: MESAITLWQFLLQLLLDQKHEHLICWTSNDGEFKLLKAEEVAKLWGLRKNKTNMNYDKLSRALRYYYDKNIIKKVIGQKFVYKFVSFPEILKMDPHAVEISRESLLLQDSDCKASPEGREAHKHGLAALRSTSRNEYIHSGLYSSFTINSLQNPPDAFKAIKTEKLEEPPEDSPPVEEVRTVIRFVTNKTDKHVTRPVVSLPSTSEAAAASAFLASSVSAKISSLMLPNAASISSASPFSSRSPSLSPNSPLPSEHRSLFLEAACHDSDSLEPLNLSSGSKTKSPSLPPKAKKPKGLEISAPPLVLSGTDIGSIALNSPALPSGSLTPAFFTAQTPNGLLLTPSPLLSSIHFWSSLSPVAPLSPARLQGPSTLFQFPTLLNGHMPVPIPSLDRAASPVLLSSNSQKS
# In short: as §1
Sequence,binding signal (FLI1),binding signal (ELK1),binding signal (GABPA),binding signal (ERG),binding signal (ELF1),binding signal (EHF),binding signal (SPI1),binding signal (SPIB),binding signal (ELK3)
CCTTAA,"1.38 fold enrichment (6-mer frequency, TF over GST control)","1.24 fold enrichment (6-mer frequency, TF over GST control)","1.27 fold enrichment (6-mer frequency, TF over GST control)","1.31 fold enrichment (6-mer frequency, TF over GST control)","1.35 fold enrichment (6-mer frequency, TF over GST control)","1.34 fold enrichment (6-mer frequency, TF over GST control)","1.4 fold enrichment (6-mer frequency, TF over GST control)","1.45 fold enrichment (6-mer frequency, TF over GST control)","1.2 fold enrichment (6-mer frequency, TF over GST control)"
CGAATA,"1.09 fold enrichment (6-mer frequency, TF over GST control)","1.23 fold enrichment (6-mer frequency, TF over GST control)","1.17 fold enrichment (6-mer frequency, TF over GST control)","1.07 fold enrichment (6-mer frequency, TF over GST control)","1.28 fold enrichment (6-mer frequency, TF over GST control)","1.2 fold enrichment (6-mer frequency, TF over GST control)","1.13 fold enrichment (6-mer frequency, TF over GST control)","1.11 fold enrichment (6-mer frequency, TF over GST control)","1.21 fold enrichment (6-mer frequency, TF over GST control)"
ATGCGC,"1.15 fold enrichment (6-mer frequency, TF over GST control)","1.18 fold enrichment (6-mer frequency, TF over GST control)","1.18 fold enrichment (6-mer frequency, TF over GST control)","1.18 fold enrichment (6-mer frequency, TF over GST control)","1.1 fold enrichment (6-mer frequency, TF over GST control)","1.17 fold enrichment (6-mer frequency, TF over GST control)","1.11 fold enrichment (6-mer frequency, TF over GST control)","1.21 fold enrichment (6-mer frequency, TF over GST control)","1.08 fold enrichment (6-mer frequency, TF over GST control)"
GCTTAC,"1.19 fold enrichment (6-mer frequency, TF over GST control)","1.12 fold enrichment (6-mer frequency, TF over GST control)","1.05 fold enrichment (6-mer frequency, TF over GST control)","1.19 fold enrichment (6-mer frequency, TF over GST control)","1.15 fold enrichment (6-mer frequency, TF over GST control)","1.16 fold enrichment (6-mer frequency, TF over GST control)","1.12 fold enrichment (6-mer frequency, TF over GST control)","1.12 fold enrichment (6-mer frequency, TF over GST control)","1.23 fold enrichment (6-mer frequency, TF over GST control)"
TCACCA,"1.18 fold enrichment (6-mer frequency, TF over GST control)","1.23 fold enrichment (6-mer frequency, TF over GST control)","1.12 fold enrichment (6-mer frequency, TF over GST control)","1.14 fold enrichment (6-mer frequency, TF over GST control)","1.18 fold enrichment (6-mer frequency, TF over GST control)","1.06 fold enrichment (6-mer frequency, TF over GST control)","1.21 fold enrichment (6-mer frequency, TF over GST control)","1.2 fold enrichment (6-mer frequency, TF over GST control)","1.22 fold enrichment (6-mer frequency, TF over GST control)"
CCCTTA,"1.29 fold enrichment (6-mer frequency, TF over GST control)","1.24 fold enrichment (6-mer frequency, TF over GST control)","1.24 fold enrichment (6-mer frequency, TF over GST control)","1.28 fold enrichment (6-mer frequency, TF over GST control)","1.3 fold enrichment (6-mer frequency, TF over GST control)","1.32 fold enrichment (6-mer frequency, TF over GST control)","1.31 fold enrichment (6-mer frequency, TF over GST control)","1.35 fold enrichment (6-mer frequency, TF over GST control)","1.25 fold enrichment (6-mer frequency, TF over GST control)"
TGCTCC,"1.53 fold enrichment (6-mer frequency, TF over GST control)","1.41 fold enrichment (6-mer frequency, TF over GST control)","1.45 fold enrichment (6-mer frequency, TF over GST control)","1.37 fold enrichment (6-mer frequency, TF over GST control)","1.31 fold enrichment (6-mer frequency, TF over GST control)","1.46 fold enrichment (6-mer frequency, TF over GST control)","1.38 fold enrichment (6-mer frequency, TF over GST control)","1.41 fold enrichment (6-mer frequency, TF over GST control)","1.38 fold enrichment (6-mer frequency, TF over GST control)"
